Measurements as given in PubChem BioAssay AID652141 (The Scripps Research Institute Molecular Screening Center, 2013).
The whole screen tested about 5,600 compounds, of which about 4,500 (80%) were called active. Rule as the data show it: active = inhibition above about 10%; inactive = the rest. So high a share suggests a set chosen from earlier hits. Not all results are given here.

Assay: GDH-TPI coupling enzyme inhibitors, artefact control for M. tuberculosis FBA inhibitor project, biochemical, fluorescence, high throughput (AID 652141)
Conditions: GDH-TPI coupled enzyme counterscreen, at 1 µM, active compounds read high

SMILES	inhibition
COc1ccc(NC(=O)N2CCC(Cc3ccccc3)CC2)cc1	23.6% (active)
Cc1cccc2c1-c1sc(C(=O)NCCCN3CCc4ccccc4C3)cc1CO2	-4.07% (inactive)
CC1(C(=O)NCc2ccco2)Cc2c(-c3ccc4c(c3)OCO4)ccnc2O1 (stereo not given)	-4.87% (inactive)
O=C(O)Cc1sc(-c2ccc(C(=O)O)cc2)nc1-c1ccccc1	-7.95% (inactive)
Cc1c(Cc2ccccc2)c(=O)oc2cc(OCC(N)=O)ccc12	899% [above what the read-out allows, likely interference] (active)
CCc1c(C)nc2cc(C)[nH]n2c1=O	41.7% (active)
NC(=O)C1CCN(C(=O)COc2ccc3c4c(c(=O)oc3c2)CCC4)CC1	-5.33% (inactive)
COc1ccc(-c2cc(C(=O)Nc3ccccc3O)c3ccccc3n2)cc1	114% (active)
Cc1nc(COc2cc3oc(=O)cc(C)c3cc2Cl)cs1	171% (active)
O=C(c1cc(-c2ccc(Cl)s2)nc2ccccc12)N1CCOCC1	83% (active)
CN(C)Cc1c(O)ccc2c(=O)c(-c3ccccc3Cl)coc12	3.78% (inactive)
Cc1ccc(-c2nc(C#N)c(NCCCn3ccnc3)o2)cc1	34.1% (active)
COC(=O)c1c(-c2ccsc2)oc2ccc(-c3cc(OC)c(OC)c(OC)c3)cc12	-4.81% (inactive)
COc1cccc(NC(=O)CN(C)C(=O)/C=C/c2cc(OC)ccc2OC)c1	82.6% (active)
CN(CCc1ccccn1)S(=O)(=O)c1ccc2c3c(cccc13)C(=O)N2	103% (active)
COCCNc1cc(-c2ccccc2)nc2cc(-c3cccc(F)c3)nn12	133% (active)
N#CC1(Nc2ccc3c4c(cccc24)CC3)CCCCC1	103% (active)
CCOC(=O)c1c(-c2ccccc2)oc2ccc(OCC(=O)NN)cc12	74.7% (active)
COc1ccccc1NC(=O)COc1ccc(C(=O)OCC(=O)N(C(C)C)C(C)C)cc1OC	-2.75% (inactive)
CCN(C(=O)Nc1cccc2ccccc12)c1ccccc1	118% (active)
COCc1cc(=O)n2[nH]c(C)c(-c3ccccc3)c2n1	39.7% (active)
CCN1CCN(C(=O)c2cc3cc4ccc(OC)cc4nc3s2)CC1	74.1% (active)
Cc1ccc(C2Nc3cccc4cccc(c34)N2)cc1	137% (active)
CCOc1ccccc1C1CC(c2ccccc2)Nc2nc(N)nn21 (stereo not given)	132% (active)

SMILES	inhibition
Cc1c(OC(C)C(=O)N[C@@H](Cc2ccccc2)C(=O)O)ccc2c3c(c(=O)oc12)CCCC3 (stereo not given in full)	-2.05% (inactive)
O=C(CN1C(=O)c2cccc3cccc(c23)C1=O)N1CCCCC1	53.9% (active)
O=C(Nc1cccc2ccccc12)N1CCC2(CC1)OCCO2	93.7% (active)
CC(C)C1Nc2c(C(=O)O)cccc2C(Nc2ccccc2C(=O)O)C1(C)C (stereo not given)	87.3% (active)
COc1cccc2sc3cc(NCC[C@@H]4CCCN4C)ccc3c(=O)c12	69.2% (active)
c1ccc(Cc2c(-c3ccco3)nc3c4ccccc4ccn23)cc1	95.6% (active)
Cc1cc(C)c2nc3nc(C)cc(C)c3c(N)c2c1	22.9% (active)
CC(C)(C)OC(=O)NNc1c2ccccc2nc2ccccc12	-5.25% (inactive)
c1cc(-c2ccc3[nH]ccc3c2)n2ccnc2c1	62.4% (active)
CC(C)=NN1C(=O)c2ccccc2NC1(C)C	121% (active)
O=C(NCCN1CCOCC1)c1cc(-c2cccs2)nc2ccccc12	-3.18% (inactive)
COCc1cc(=O)oc2cc(NS(=O)(=O)c3ccc(C)cc3)ccc12	51.2% (active)
CC12CCC(C(=O)N3CCN(c4ncccn4)CC3)(c3nc4ccccc4nc31)C2(C)C (stereo not given)	143% (active)
CCOc1c2ccc(C(=O)NC3CCCc4ccccc43)cc2nn1CC (stereo not given)	7.23% (inactive)
COc1ccccc1C(=O)Nc1ccc(OCC(=O)N2CCCCC2)cc1	137% (active)
COc1ccc(-c2ccc(C(=O)NCCN3CCOCC3)c3occc23)c(C)c1	56.7% (active)
Cc1cc(C)c2nc(-c3ccco3)cc(C(=O)O)c2c1	2.96% (inactive)
COc1ccc(-c2cc(C(=O)N(C)Cc3ccccc3)c3ccccc3n2)cc1	-2.5% (inactive)
Cc1nc(NCCN)c(C#N)c2c1COC(C)(C)C2	76.9% (active)
CCN1CCc2c(C#N)c(NCc3ccccc3)nc(NCCO)c2C1	139% (active)
CCc1c(C)nc2cc(-c3cccs3)[nH]n2c1=O	19.6% (active)
CN(C(=O)c1ccccn1)c1nnc(-c2ccccn2)s1	520% [above what the read-out allows, likely interference] (active)
CN1C(=O)c2ccc(NC(=O)C3CCCCC3)cc2C1=O	-2.4% (inactive)
O=C(NCc1cccc(Cl)c1)C1=CC=CN2CCS(=O)(=O)N=C12	-4.53% (inactive)

SMILES	inhibition
CC(C)c1nc(N2CCOCC2)c(C#N)c2c1COC(C)(C)C2	32.5% (active)
COc1cc(C(F)(F)F)nc2c(Br)c(C(C)(C)C)nn12	47.7% (active)
CCOC(=O)COc1nc(C)cc(C(F)(F)F)c1C#N	36.8% (active)
Cc1cc(C)c2c(n1)nn1c(-n3ccnc3)cc(C)nc21	-4.63% (inactive)
CC(C)(C)NC(=O)COc1ccc(CNc2ccc3[nH]c(=O)[nH]c3c2)cc1	2.64% (inactive)
COc1ccccc1-c1oc2ccccc2c1C#CCCCCO	145% (active)
CCOc1c2ccc(C(=O)NCc3ccc4c(c3)OCO4)cc2nn1C	68.1% (active)
COC(=O)c1c(C)c(C)nc(N)c1C#N	49.5% (active)
CC(C)(C)Nc1c(-c2cccs2)nc2ccccn12	114% (active)
COc1ccc(-c2oc3ncnc(NCCCO)c3c2-c2ccc(OC)cc2)cc1	39.6% (active)
CN(C)CCCNC(=O)c1ccc2[nH]c3ccccc3c2c1	96.7% (active)
CC(=O)Nc1ccc(-c2nc3ccccc3o2)cc1	-2.16% (inactive)
O=C(Nc1nncs1)c1ccccc1NS(=O)(=O)c1cccs1	115% (active)
Nc1ccccc1-c1nc2ccncc2[nH]1	0.69% (inactive)
COCc1cc(=O)[nH]c2cc(NC(=O)C(F)(F)F)c(C)cc12	67.2% (active)
Cc1cc(=O)oc2c3c(cc(OCC(=O)NCC(O)c4ccccc4)c12)OC(C)(C)CC3 (stereo not given)	46.9% (active)
O=C(CCc1ccccc1)Nc1cccc(-c2nnc(-c3ccco3)o2)c1	69.8% (active)
CCCc1cc(=O)oc2c(C)c(OCC(=O)N3CCC(C(=O)O)CC3)ccc12	-7.26% (inactive)
CN1C(=O)c2ccc(NC(=O)c3c(F)c(F)c(F)c(F)c3F)cc2C1=O	651% [above what the read-out allows, likely interference] (active)
CN(C(=O)COc1ccccc1)c1nnc(-c2ccncc2)s1	513% [above what the read-out allows, likely interference] (active)
COc1ccc(C2CC(c3cccs3)=NN2c2ccccc2)cc1 (stereo not given)	23.7% (active)
COCCCNC(=S)N(CCN(C)C)Cc1cc2cc3c(cc2[nH]c1=O)OCCO3	41% (active)
CCOc1ccc2nc(Nc3nc4ccc(NC(C)=O)cc4s3)sc2c1	13.8% (active)
C=CCc1c(C)nc2cc(-c3ccccc3)[nH]n2c1=O	49.2% (active)

SMILES	inhibition
CC(C)n1c(-c2cccs2)nc2ccccc21	68.4% (active)
CC(C)CN1CCNC(=O)C1CC(=O)N(C)CC1CCOCC1 (stereo not given)	106% (active)
COc1cc2nc(N3CCN(C(=O)[C@@H]4CCCO4)CC3)nc(N)c2cc1OC	81.7% (active)
CCSc1nnc(-c2cc3c(s2)-c2ccccc2CC3)o1	53.8% (active)
COC(=O)c1noc(C)c1-c1ccnn1C(=O)c1ccc(Cl)cc1	38.9% (active)
O=C(O)/C=C/c1cn(-c2ccccc2)nc1-c1cccs1	76.6% (active)
CCOc1c2ccc(C(=O)NCc3ccc(OC(F)(F)F)cc3)cc2nn1C	79.5% (active)
Cc1nc2c(-c3ccccc3)c(C)[nH]n2c(=O)c1Cl	81.2% (active)
CC(=O)N1CCN(C(=O)c2cc(-c3ccc(Cl)s3)nc3ccccc23)CC1	-3.53% (inactive)
CCOC(=O)Cn1c(=O)n(Cc2ccc(OC)cc2)c(=O)c2cccnc21	730% [above what the read-out allows, likely interference] (active)
CS(=O)(=O)Nc1ccc(C2=NN(S(C)(=O)=O)C(c3cccs3)C2)cc1 (stereo not given)	-3.93% (inactive)
COCCCNC(=O)/C(C#N)=C/c1c(N2CCCCCC2)nc2ccccn2c1=O	50.5% (active)
Cc1cc(C)c2c(n1)sc1c(=O)n(-c3ccccc3)c(=O)[nH]c12	62.5% (active)
CCC(=O)Nc1ccc2nn(-c3ccc(F)cc3)nc2c1	70% (active)
Cc1ccc(-n2c(=O)c(C#N)cc3c(=O)n4ccccc4nc32)cc1C	19.5% (active)
CN(C)S(=O)(=O)c1ccc(N/C=C(\[N+](=O)[O-])S(=O)(=O)c2ccccc2)cc1	-5.04% (inactive)
CCOC(=O)CSc1nc2c(c(=O)n(Cc3ccccc3Cl)c(=O)n2C)n1C	28.5% (active)
COC(=O)c1cc(-c2cccs2)nc2ccccc12	96.2% (active)
Nc1ccccc1C(=O)NC1CCCCNC1=O (stereo not given)	141% (active)
O=C(Nc1cccc2ccccc12)N1CCN(Cc2ccc3c(c2)OCO3)CC1	34.8% (active)
COc1ccc2[nH]c3c(=O)n(Cc4ccco4)cnc3c2c1	-2.61% (inactive)
O=C1OCCN1C(=O)[C@H]1[C@H](c2ccc(F)cc2)C(c2ccccc2)=NN1c1ccc(Br)cc1	38.6% (active)
CC(Nc1nc(N2CCOCC2)nc2ccccc12)c1ccccc1 (stereo not given)	31% (active)
